In PubChem BioAssay AID449750 (Broad Institute, 2010):
In all, about 2,100 compounds went through this assay and about 1,400 (67%) were called active. No rule for the calls is given here. So high a share suggests a set chosen from earlier hits. Some of the results follow. A call without a number means that no potency is given here. Potency and affinity values are given separately.

test: non-covalent RecA intein splicing inhibitors, dose response, biochemical, cell-free, fluorescence, secondary screen (AID 449750); conditions: series mostly up to 38 µM

Compound	outcome
COCCn1c(N)c(C(=O)NCc2cccs2)c2nc3ccccc3nc21	inactive
CC1=NN(Cc2ccccc2)C(=O)/C1=C\c1ccc(N(C)C)cc1	inactive
Cc1ccccc1NC1=C/C(=N\S(=O)(=O)c2cccs2)c2ccccc2C1=O	inactive
Oc1ccc(N=Cc2ccc(-c3cccs3)s2)cc1	inactive
